Only some compounds are listed: those with a hit (about 21% of all), similar ones and a draw of the others.
FBPA Giardia inh = blocks Giardia fructose-bisphosphate aldolase activity; A8B2U2; purified Giardia FBPA; Potency, µM (top dose mostly 59.6 µM), for the others: at the highest dose activity, negative = inhibition, usual class: inhibitors; 290,000 compounds, 0.71% hits; note: potency is the fitted concentration of half-maximal effect; % is set by controls: 0 for no effect and ±100 for the full control effect; nearly all actives have a fitted effect of over 55% in size
Target sequence (A8B2U2 whole entry, looked up): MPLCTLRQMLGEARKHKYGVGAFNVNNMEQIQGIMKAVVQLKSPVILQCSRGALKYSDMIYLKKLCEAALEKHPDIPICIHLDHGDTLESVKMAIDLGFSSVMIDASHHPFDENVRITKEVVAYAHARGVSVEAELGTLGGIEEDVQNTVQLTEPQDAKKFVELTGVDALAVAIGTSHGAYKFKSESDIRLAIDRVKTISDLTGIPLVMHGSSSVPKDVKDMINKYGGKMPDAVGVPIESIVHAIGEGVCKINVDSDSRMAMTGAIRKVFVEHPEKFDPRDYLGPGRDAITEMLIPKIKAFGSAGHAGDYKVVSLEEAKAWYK
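Giardia FBPA (40 nM reagent) was preincubated 10 min at RT with compound (up to 57.5 uM final), then substrate plus GAPDH/TPI/NAD/arsenate coupling system with diaphorase/resazurin was added; resorufin fluorescence (525/598 nm) was read after 20 min.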
CHX counter = counter-screen hit for Shiga toxin inhibitors, cycloheximide; cell reporter, cycloheximide protein synthesis inhibition counterscreen; max response, %; 300,000 compounds, 12% hits; in the data active = max response mostly above about 13%, no sharp cut-off; inactive = mostly below about 14%; note: read at 38.3 µM for the half of the compounds with a filed dose; 0% is about no effect
Pf growth 96h = P. falciparum growth inhibition at 96 hour, primary screen for plastid delayed-death inhibitors. P. falciparum luciferase reporter growth, 96 h. 320,000 compounds, 6.9% hits. Potency, µM (series often up to 28.7 µM), for inactives: at the highest dose activity change, negative = inhibition, hits mostly inhibitors; note: potency is the fitted concentration of half-maximal effect; % is set by controls: 0 for no effect and ±100 for the full control effect
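96 h incubation, 37 C, 5% CO2, of luciferase-reporter P. falciparum-infected RBCs (2% hematocrit, 0.05% parasitemia final) with test compounds; endpoint luminescence.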
Pf growth 48h = P. falciparum growth inhibition at 48 hours (one generation) | P. falciparum luciferase growth in erythrocytes, 48 h | Potency, µM (series often up to 28.7 µM), for the others: at the top dose activity change, negative = inhibition, most hits filed as inhibitors | 310,000 compounds, 5.9% hits; note: potency is the fitted concentration of half-maximal effect; % is set by controls: 0 for no effect and ±100 for the full control effect
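Parasite viability was followed by luminescence of a genomically integrated firefly luciferase. Cultures held 0.1% parasitemia at 2% hematocrit (final), incubated under 5% CO2 at 37 C.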
Shiga inhibitor = inhibitors of Shiga toxin in Vero cells; AID 2315; 290,000 compounds, 9.2% hits; Vero cells, Shiga toxin protein synthesis inhibition reporter; inhibition, % at 38.7 µM; in the data active = inhibition mostly above about 28%, no sharp cut-off; inactive = mostly below about 43%; note: 0% is about no effect
NS1 function inh = blocks influenza NS1 protein function. Potency, µM (series often up to 46.1 µM), inactives show at the highest dose activity, positive = more growth. 270,000 compounds, 0.4% hits. AID 2326; calls by dose curve; note: potency is the fitted concentration of half-maximal effect; actives are rising curves; nearly all actives have a fitted effect of over 50% in size
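Growth recovery, yeast-based: influenza A NS1 expressed in S. cerevisiae causes slow growth, and suppressors are detected by OD600. The parent strain without NS1 is used as positive control.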
Numbers without * were called inactive; u = inconclusive; x = no result shown; + = active, no number; ! = not active in a repeat; [ ] = dose if it differs, or a comment. Unless noted, calls come from the whole dose curve; as a rule, active = well fitted curve in the direction sought with a large enough effect; inconclusive = small, poorly fitted or top-dose-only effect, or another doubt; inactive = no such curve, though single readings can be large; an effect the other way counts as inactive or inconclusive.

SMILES	FBPA Giardia inh	CHX counter	Pf growth 96h	Pf growth 48h	Shiga inhibitor	NS1 function inh
O=C(NNC(=O)C1CC=CCC1C(=O)O)c1cccs1 (stereo not given)	-0.1%	15.3	66.2%	58.3%	34.5	0.6%
O=C(COC(=O)/C=C/c1ccc(Cl)cc1Cl)Nc1ccc2c(c1)OCCO2	5.9%	-0.4	2.94µM*	27.8%	12.1	6.0%
CSc1cccc(NC(=S)NC(=O)CCc2ccccc2)c1	-0.8%	23.0*	67.4%	-1.2%	22.3	-10.0%
CN(C(=O)c1ccc2c(=O)n3c(nc2c1)CCCCC3)c1ccccc1Cl	7.6%	18.9*	-9.7%	-0.8%	24.3	-4.1%
CCN(CC)c1ccc(NC(=O)c2c(C)noc2C)cc1	x	14.0	19.5%	16.7%	19.5	-8.7%
COc1ccc2cc(C(=O)C3CCCN(C(=O)Cc4c(C)noc4C)C3)ccc2c1 (stereo not given)	-4.5%	8.4	u	u	4.3	-0.4%
Cc1ccc(C(C)C)c(OC/C(O)=C(\C#N)c2nc3ccccc3[nH]2)c1	-3.4%	-1.4	-6.8%	-15.4%	13.2	-4.0%
COC(=O)c1c(C)[nH]c(C(=O)CN(C)CC(=O)Nc2cccc(F)c2)c1C	x	x	-15.8%	-27.5%	x	x
COc1ccccc1C(=O)C1CCCN(C(=O)c2cnn(C(C)C)c2)C1 (stereo not given)	x	6.6	2.2%	1.5%	-2.1	-2.2%
Cc1n[nH]c(C)c1S(=O)(=O)N1CCN(S(=O)(=O)c2cccc(F)c2)CC1	x	x	6.0%	-0.7%	x	x
NC[C@@H]1O[C@H](O[C@H]2[C@H](O)[C@H](O[C@@H]3O[C@H](CO)[C@@H](O)[C@H](N)[C@@H]3O)[C@@H](N)C[C@H]2N)[C@@H](O)[C@H](O)[C@@H]1O	1.2%[21.7 µM]	x	10.5%[12.8 µM]	5.5%[12.8 µM]	x	x
Brc1c(CSc2nnc(-c3ccco3)o2)nc2ccccn12	-15.0%	22.3*	-19.0%	x	55.7	-129.2%
Nc1nc(-c2ccc3ccccc3c2)cc(-c2cc(-c3ccc4ccccc4c3)nc(N)n2)n1	x	x	x	x	x	-0.1%
NC(=S)Cc1nc2n(n1)Cc1ccccc1-2	u	-2.5	-12.4%	x	-8.7	0.7%
Fc1cccc(NC(=S)NCc2cccnc2)c1	-11.0%	3.8	7.38µM*	-11.2%	-4.9	9.8%
CCCCNC(=S)NNC(=O)c1csc(C(C)C)c1	7.5%	16.5	165.8%	37.4%	29.9*	-3.8%
Cc1ccc(/C=N/NC(=O)CNC(=O)c2cccs2)o1	-1.0%	7.4	23.2%	44.8%	16.2	x
Fc1ccccc1C1CCN(Cc2nc(CC3CC3)no2)C1 (stereo not given)	0.7%	27.6*	u	41.8%	75.1*	-4.8%
O=C(NCc1ccncc1)C(=O)Nc1ccc2c(c1)OCO2	0.7%	16.9	46.7%	35.6%	16.0	u
CCOC(=O)c1ccc(NC(=O)c2ccccc2[N+](=O)[O-])cc1	-0.7%	42.2*	8.7%	46.4%	58.2*	-5.7%
Cc1nn(Cc2ccccc2Cl)c(C)c1C(=O)NCC(c1cccs1)N1CCOCC1 (stereo not given)	x	x	-11.0%	u	x	x
CCCn1c(=O)c(C)cn2nc(N)nc12	5.8%	x	x	x	x	x
Cc1ccc(/C=N/NC(=O)C(=O)N/N=C/c2ccc(C)o2)o1	-0.1%	0.1	u	8.0%	-5.0	x
O=C(O)c1cc(C(=O)O)c(C(=O)N(Cc2cccc(Oc3ccccc3)c2)[C@H]2CCCc3ccccc32)cc1C(=O)O	u	-3.4	x	x	-13.8	x
COc1ccc(C(C(=O)NCC2CCCO2)N(C(=O)CNC(=O)c2cccs2)c2ccc(C(C)=O)cc2)cc1OC (stereo not given)	0.5%	8.2	u	11.7µM*	14.8	4.9%
SMILES	FBPA Giardia inh	CHX counter	Pf growth 96h	Pf growth 48h	Shiga inhibitor	NS1 function inh
O=C1/C(=C/c2cccs2)Cc2ccccc21	1.6%	36.0*	-26.4%	22.8%	157.0*	-14.1%
CCn1cc(/C=C/C(=O)Nc2ccc(C)cc2Br)cn1	-0.7%	28.7*	127.2%	150.2%	+	-17.9%
O=C(Nc1cccc(-c2ccc(N3CCCCC3)nn2)c1)C(F)(F)F	3.0%	-13.5	-24.4%	u	-15.6	8.1%
COc1cccc(-c2nc(NCCN3CCOCC3)c3ccccc3n2)c1	-10.1%	x	x	x	x	x
O=c1c2ccccc2ncn1-c1cccc(Br)c1	9.2%	-2.5	1.65µM*	25.9%	5.5	-15.1%
FC(F)(F)c1ccccc1-n1c(-c2cnccn2)n[nH]c1=S	u	41.2*	0.0%	108.0%	53.3*	-5.8%
Cc1cc2nc(C3CCCN(C(=S)Nc4ccccc4)C3)[nH]c2cc1C (stereo not given)	-1.9%	34.8*	1.1%	-11.0%	58.7	12.1%
CC(CCc1ccccc1)NC(=O)CCC(=O)N1CCC(C(=O)O)CC1 (stereo not given)	10.9%	-3.3	-16.9%	3.9%	x	6.4%
COc1ccc(-n2nc(C(=O)NCC(=O)N3CCCCCC3)c3ccccc3c2=O)cc1OC	2.9%	24.3*	2.94µM*	-28.6%	14.7	4.0%
O=C(CSC1=NS(=O)(=O)c2cc(F)ccc2N1)Nc1cccc(F)c1	x	x	3.1%	-26.7%	x	x
CSCC[C@H](NC(=O)[C@H](Cc1ccccc1)NC(=O)[C@H](Cc1cnc[nH]1)NC(=O)CNC(=O)[C@@H](NC(=O)[C@H](C)NC(=O)[C@H](Cc1c[nH]c2ccccc12)NC(=O)[C@H](CC(C)C)NC(=O)[C@H](CC(N)=O)NC(=O)CN)[C@@H](C)O)C(N)=O	0.3%	-6.2	x	x	-4.1	x
COc1ccc(NC(C)=O)cc1NC(=O)c1cccc(S(=O)(=O)N2CCN(Cc3ccccc3)CC2)c1	x	x	3.7µM*	u	x	x
Cc1ccc(/C=N/NC(=O)Cn2nnc(N)n2)cc1	0.2%	-1.9	34.6%	-2.6%	-3.6	6.8%
CCOC(=O)c1c(C)[nH]c(C(=O)C(C)OC(=O)c2ccc(NC(=O)CC#N)cc2)c1C (stereo not given)	x	x	10.4µM*	8.28µM*	x	x
O=C(CCc1ccc(S(=O)(=O)N2CCOCC2)cc1)N/N=C/c1cccc(O)c1	3.4%	8.1	14.7µM*	u	17.4	-8.7%
CCOC(=O)C1CCCN(C(=O)/C=C/c2ccc(Cl)cc2)C1 (stereo not given)	-0.1%	-1.2	-11.5%	4.9%	1.2	-9.2%
CC1CCC/C(=N\NC(=S)Nc2ccccc2)C1 (stereo not given)	-6.1%	79.4*	-4.4%	17.7%	101.9*	7.0%
C=CCSc1nnc(-c2cc3c(s2)-c2ccccc2CC3)o1	-7.3%	14.2*	2.4%	u	51.8*	-22.1%
CC(=O)N1CCN(CCN(CC2C(C)C=C(C)CC2C)C(C)=O)CC1 (stereo not given)	-1.3%	-0.8	x	-1.6%	22.9	u
COC(=O)c1ccccc1NC(=O)COC(=O)C1CCCCC1	0.1%	-2.6	10.3%	-9.4%	-6.8	-37.1%
COc1ccc(O)c(/C=N/NC(=O)CN2CCS(=O)(=O)CC2)c1	x	4.6	-5.3%	-15.1%	-2.7	0.0%
CCCCN(C(=O)c1cc(=O)[nH]c2ccccc12)c1c(N)n(CCCC)c(=O)[nH]c1=O	-1.7%	-2.8	24.4%	-1.9%	-3.3	-0.5%
O=C(NCc1ccc(Cl)cc1)C1CCN(S(=O)(=O)c2ccc(N3CCCC3=O)cc2)CC1	x	3.1	13.1µM*	-17.7%	17.1	11.5%
C/C(=N/NC(=O)c1ccoc1C)c1ccc(NC(=O)C2CCCC2)cc1	-0.8%	58.1*	20.3%	85.1%	65.1*	3.5%
Cc1ccccc1/C=N/N1C(=O)CSC1=S	-4.8%	-2.5	15.6%	-2.1%[0.00184 µM]	-5.7	4.6%
CCC(=O)Nc1ccc(Cl)c(NC(=O)c2cccc(OC)c2)c1	2.7%	-2.3	13.9%	-5.8%	2.2	2.4%
O=C(O)c1ccc(S(=O)(=O)N2CCC(NC(=O)C3CCCCC3)CC2)cc1	-13.2%	-4.7	20.4%	29.1%	3.2	9.7%
